# Where “and” joins values, the source holds several entries; their conditions need not be identical. Equal entries are not always repeated. About 2,600 (16%) of roughly 16,000 compounds were called active. Roughly 20% stayed inconclusive and do not appear here. Calls follow the shape of the dose curve; as a rule, active = well fitted curve in the direction sought with a large enough effect; inconclusive = small, poorly fitted or top-dose-only effect, or effect the other way; inactive = no such curve, though single readings can be large or run the other way. The list is a sample of the results. Where a structure was tested more than once in an assay, its records may differ in their call.
# Molecular target: Cytochrome P450 2D6 (Homo sapiens) (UniProt P10635)
# Sequence (P10635 whole entry, looked up): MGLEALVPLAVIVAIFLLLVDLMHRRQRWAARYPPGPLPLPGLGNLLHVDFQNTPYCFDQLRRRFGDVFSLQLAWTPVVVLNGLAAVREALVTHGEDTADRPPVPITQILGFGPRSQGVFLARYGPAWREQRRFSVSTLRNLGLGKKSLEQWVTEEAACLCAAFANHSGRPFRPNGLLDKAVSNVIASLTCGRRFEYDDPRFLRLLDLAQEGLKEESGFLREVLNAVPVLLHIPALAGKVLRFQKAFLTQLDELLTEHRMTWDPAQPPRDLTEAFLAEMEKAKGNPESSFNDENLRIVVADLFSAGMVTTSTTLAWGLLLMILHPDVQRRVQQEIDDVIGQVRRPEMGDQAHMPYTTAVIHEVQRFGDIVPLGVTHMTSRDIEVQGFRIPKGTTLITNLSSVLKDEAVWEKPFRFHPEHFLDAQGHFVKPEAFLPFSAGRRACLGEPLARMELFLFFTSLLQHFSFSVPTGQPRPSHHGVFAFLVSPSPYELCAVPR
# Test: Cytochrome panel assay with activity outcomes
# Conditions: recombinant CYP, pro-luciferin dealkylation, luminescence, p450-cyp2d6; series mostly up to 57.1 µM
# % is scaled to controls: 0 for no effect and ±100 for the full control effect.
SMILES,AC50,"activity, negative = inhibition"
COc1ccc2c(Cl)c(C(=O)NCCCn3ccnc3)sc2c1Cl,631 nM (active),
Cc1ccc2nc(NC(=O)COC(=O)CSc3nc(C)cc(C)n3)sc2c1,inactive,
O=C(O)CCC(=O)c1ccc2sc3ccccc3c2c1,,-3.63% [at 11.4 µM] (inactive)
OC[C@@H]1O[C@@H](N2CCN([C@@H]3O[C@@H](CO)[C@@H](O)[C@H](O)[C@H]3O)CC2)[C@@H](O)[C@H](O)[C@H]1O,,-3.98% [at 11.4 µM] (inactive)
O=C(Nc1c[nH]c(=O)[nH]c1=O)Oc1ccccc1,,-9.58% [at 11.4 µM] (inactive)
Cc1cc(C)cc(Oc2coc3cc(OC(=O)c4cccs4)ccc3c2=O)c1,inactive,
O=C1NC(O)=NC1(c1ccccc1)c1ccccc1,inactive,
COc1ccc(-n2c3c(c(=O)[nH]c2=O)C(C(F)(F)F)(C(F)(F)F)N=C(CC(C)C)N3)cc1,inactive,
COC(=O)C(C)(C(=O)OC)c1ccc([N+](=O)[O-])cn1,inactive,
CCc1nc(SCC(=O)c2ccc(Cl)s2)c2oc3ccccc3c2n1,inactive,
Cc1nc(-c2cccc(NC(=O)c3cc4cc(Br)ccc4oc3=O)c2)cs1,inactive,
O=S(=O)(c1cnccc1N1CCN(CCO)CC1)N1CCCC1,,10% [at 11.4 µM] (inactive)
Cn1c(=O)c(-c2cc(F)cc(F)c2)nc2cnc(Oc3ccccc3)nc21,inactive,
CCOc1cc(NC(=S)NCC2CCCO2)c(OCC)cc1NC(=O)c1cccc(C)c1 (stereo unspecified),inactive,
CN(C)C(=O)c1ccc(-c2nccc(NCc3cccnc3)n2)cc1,inactive,
COc1ccccc1NC(=O)c1ccc(-n2cccn2)nc1,7940 nM (active),
CCN1C(=O)C=CC1=O,inactive,
CCCS(=O)(=O)N1CCCC(C(=O)NCCCOC(C)C)C1 (stereo unspecified),inactive,
COc1ccc(S(N)(=O)=O)cc1C(=O)NCCCN1CCN(c2cccc(Cl)c2)CC1,inactive,
COc1cccc(C(c2c(C)[nH]n(-c3ccccc3)c2=O)c2c(C)[nH]n(-c3ccccc3)c2=O)c1O,inactive,
CCOc1c2ccc(C(=O)NCc3ccco3)cc2nn1CC,inactive,
CCN(CC)Cc1c(O)c(Cl)cc2c3c(c(=O)oc12)CCCC3,2510 nM (active),
CC(C)=CCC/C(C)=C/CO/N=C1/C[C@@H](O)[C@@H](O)[C@@H]2[C@@H]3C(=O)N(Cc4ccccc4)C(=O)[C@H]3CC[C@@H]12,,15% [at 11.4 µM] (inactive)
CN(C)C(=O)c1ccc(-c2cc(NCc3cccnc3)ncn2)cc1,inactive,
Oc1ccc([C@@H]2CNCCc3c2cc(O)c(O)c3Cl)cc1,inactive and 3.16 µM (active),
COC(=O)[C@H](Cc1ccccc1)NC(=O)[C@@H](C)CO,,3.71% [at 11.4 µM] (inactive)

SMILES,AC50,"activity, negative = inhibition"
COC(=O)C/C=C\[C@@H](C)[C@@H](/C=N\OC[C@@H](O)[C@H]1O[C@H]2OC(C)(C)O[C@H]2[C@@H]1O)NS(=O)(=O)c1ccc(C)cc1,,-10.1% [at 11.4 µM] (inactive)
c1cncc(CNc2cc(-c3ccoc3)ncn2)c1,inactive,
COc1ccc(Oc2ncc3nc(CCc4ccccc4)c(=O)n(C)c3n2)cc1,inactive,
C[C@@H]1c2cccc(O)c2C(O)=C2C(=O)[C@@]3(O)C(O)=C(C(N)=O)C(=O)[C@@H](N(C)C)[C@@H]3[C@@H](O)[C@@H]21,inactive,
CN(CC(=O)Nc1ccc(F)c(F)c1)S(=O)(=O)c1cccc2nsnc12,inactive,
COC(=O)[C@]1(C)CCC(c2ccc(C)cc2)=C(CC(=O)O)C1,,13.4% [at 11.4 µM] (inactive)
COc1ccccc1N1CCN(CCCNc2cc(=O)n(C)c(=O)n2C)CC1,inactive,
CC1CCCN(C(=O)c2sc3cc([N+](=O)[O-])ccc3c2Cl)C1 (stereo unspecified),10000 nM (active),
COc1ccc(S(=O)(=O)N2CCC(C(=O)NCC3CCCO3)CC2)cc1C (stereo unspecified),inactive,
COCCNc1nc(-c2cccc(OC)c2)nc2ccccc12,20000 nM (active),
O=C(c1cc(-c2ccncc2)nc2ccccc12)N1CCN(c2ccc(N3CCOCC3)nn2)CC1,inactive,
CC(=O)Nc1ccc(S(=O)(=O)N=S(C)C)cc1,inactive,
OC[C@H](S)CS,,19.8% [at 11.4 µM] (inactive)
OC[C@@H](O)CN1CCN(c2ccccc2)CC1,inactive,
CC(C)c1ccc2c(c1)CC[C@H]1[C@@](C)(CN)CCC[C@@]21C,1260 nM (active),
Cc1ccc(S(=O)(=O)/C=C\C#N)cc1,15.8 nM (active),
Cc1ccc(CNC(=O)COC(=O)c2cnccn2)cc1,inactive,
CCOC(=O)N1CCC(NC(=O)CSCc2cnn(-c3ccccc3)c2-n2cccc2)CC1,inactive,
COCCn1c(=O)c(-c2ccc(F)cc2)nc2cnc(Oc3ccccc3)nc21,inactive,
C[C@@H](CN1c2ccccc2Sc2ccccc21)N(C)C,2 µM (active) and 316 nM (active),
CO[C@H]1COC(=O)[C@H](C)NC(=O)C/C=C\[C@@H](C)[C@@H](NS(=O)(=O)c2ccc(C)cc2)COC(=O)[C@H](OCc2ccccc2)/C=C\[C@@H]1C,,-11.2% [at 11.4 µM] (inactive)
CCOc1cc(S(=O)(=O)N(Cc2ccccc2)Cc2ccccc2)c(OCC)cc1-n1cnnn1,inactive,
O=C(COC(=O)c1cccnc1Cl)c1ccccc1,inactive,
CSc1nncc(/C(C)=N\Nc2ccccc2)n1,inactive,
CCOC(=O)C1=C(C)NC(C)=C(C(=O)OCC)C1c1sccc1C,inactive,
CC1CCN(c2cc(N3CCC(C)CC3)c([N+](=O)[O-])cc2/C=C(\C#N)c2nn(-c3ccccc3)c(N)c2C#N)CC1,inactive,

SMILES,AC50,"activity, negative = inhibition"
COCCN(C(=O)Nc1ccc(OC)cc1OC)C1CCN(C(C)=O)CC1,inactive,
Cc1ccc(-c2nn(C)c(=O)c3ccccc23)cc1CNC(=O)Cn1nc(-c2ccccc2)c2ccccc2c1=O,inactive,
Cc1ncc(CO)c(CO)c1O,inactive,
CNC[C@@H](SC)c1ccc(O)c(O)c1,,2.56% [at 11.4 µM] (inactive)
CCN(c1ccccc1)S(=O)(=O)c1ccc(NC(=S)NC(=O)c2cccs2)cc1,inactive,
Cc1cc(Br)cc(C)c1OCCCCN(C)C,2000 nM (active),
CN(C)CC(C)(C)CN1c2ccccc2Sc2ccccc21,200 nM (active),
CCC(=O)[C@@]1(C)[C@H](C)C[C@@H]2[C@@H]3CCC4=CC(=O)C=C[C@@]4(C)[C@H]3[C@H](O)C[C@]21C,inactive,
O=C(CCN1CCc2ccccc2C1)Nc1ccc(F)cc1,2240 nM (active),
C[C@@H](CCc1ccccc1)NC[C@H](O)c1ccc(O)c(C(N)=O)c1,3.98 µM (active) and 2 µM (active),
O=C(NCCCN1CCc2ccccc2C1)Nc1ccc(Cl)cc1,3550 nM (active),
O=C(CSc1nc2ccccc2c2ccccc12)c1ccccc1,,15.3% [at 11.4 µM] (inactive)
Cc1ccc(/C=C2\SC(=S)N(CCCC(=O)Nc3ccccn3)C2=O)cc1,inactive,
CCN(CC)S(=O)(=O)N1CCC(C(=O)NCc2ccc(C)cc2)CC1,inactive,
O=C(NC(NCc1ccccc1)C(Cl)(Cl)Cl)c1cccnc1 (stereo unspecified),inactive,
Cc1cccc(NC(=O)c2cc(=O)c3ccccc3o2)n1,inactive,
C/C(CCC(=O)OC[C@@H]1O[C@H](C#Cc2ccccc2)C=C[C@@H]1Oc1ccc(C)cc1)=N/OC[C@@H](C)[C@H](OCc1ccccc1)C(C)C,,-14.2% [at 11.4 µM] (inactive)
O=C(O)CCc1ccc(-c2ccccc2)[nH]1,,3.02% [at 11.4 µM] (inactive)
C[C@@]1(C(=O)O)CCC[C@@H]1C(=O)O,,9.41% [at 11.4 µM] (inactive)
COc1ccc2[nH]c(C(=O)c3ccccc3)cc2c1,inactive,
COc1ccc(/C=C/C(=O)Nc2ccccc2C(=O)N2CCCC2)cc1,inactive,
CN(Cc1ccccc1)Cn1ccnc1,794 nM (active),
O=C1OCc2cccc3cccc1c23,inactive,
COCCNC(=O)C(c1ccc(C)o1)N(CC1CCCO1)C(=O)Cn1nnc2ccccc21 (stereo unspecified),inactive,
Cc1cc(Cl)nc2ccc(Cc3ccc4nc(Cl)cc(C)c4c3)cc12,,-2.9% [at 11.4 µM] (inactive)
COC1(OC)N=C(NC(=O)Nc2ccccc2)C2(C#N)C(c3ccccc3)C12C#N (stereo unspecified),inactive,

SMILES,AC50,"activity, negative = inhibition"
COc1ccc(C2CC(C(F)(F)F)n3nc(C(=O)N(C)Cc4cn(C)nc4C)c(Cl)c3N2)cc1 (stereo unspecified),inactive,
CN(C)Cc1ccccc1-c1nc(N(C)Cc2ccco2)c2ccccc2n1,794 nM (active),
C[C@H](N=C(NC#N)Nc1ccncc1)C(C)(C)C,inactive,
NC(=O)C[C@H](N)C(N)=O,,-0.87% [at 11.4 µM] (inactive)
Cn1c(=O)n(-c2cccc(Cl)c2)c(=O)c2c3c(sc21)COC(C)(C)C3,inactive,
COC(=O)Nc1nc2ccc(C(=O)c3ccccc3)cc2[nH]1,inactive,
Cn1cc(/C=N/n2cnc3sc4c(c3c2=O)CCCC4)c2ccccc21,inactive,
CCCCC(=O)NNC(=S)NC(=O)c1cccc([N+](=O)[O-])c1,inactive,
CC1(C)O[C@@H]2C[C@H]3[C@H]4C[C@H](F)C5=CC(=O)C=C[C@@]5(C)[C@@H]4[C@H](O)C[C@]3(C)[C@]2(C(=O)CO)O1,,-4.12% [at 25.6 µM] (inactive)
Cc1ccc2cc(C)c3nnc(SCC(=O)NCc4ccco4)n3c2c1,inactive,
O=C1CC(N2CCOCC2)C(=O)N1c1cccc(Cl)c1 (stereo unspecified),inactive,
O=c1c2ccc([N+](=O)[O-])c3cccc(c32)c2nc3ccccc3n12,inactive,
CCN(CC)CCN1c2ccccc2Sc2ccc3ccccc3c21,631 nM (active),
O=C(Nc1ccc(C(=O)Nc2ccc(C(=O)Nc3ccc(S(=O)(=O)O)c4cc(S(=O)(=O)O)cc(S(=O)(=O)O)c34)cc2)cc1)Nc1ccc(C(=O)Nc2ccc(C(=O)Nc3ccc(S(=O)(=O)O)c4cc(S(=O)(=O)O)cc(S(=O)(=O)O)c34)cc2)cc1,inactive,
COc1cnc(-c2ccccn2)nc1Sc1c(Cl)cccc1Cl,inactive,
COc1ccc(-c2cc([C@H](O)[C@@H]3CCCCN3)c3ccccc3n2)cc1,3160 nM (active),
Cc1cc(C)cc(OCC(=O)NNC(=O)c2cc(C)[nH]n2)c1,inactive,
C=CCSc1ccsc1C(=O)O,inactive,
COc1ccccc1-c1nc(N(C)Cc2ccco2)c2ccccc2n1,1000 nM (active),
CNc1nc(C)cc(C)c1S(=O)(=O)c1ccc(Cl)cc1,inactive,
N#Cc1cccc(-c2cc(NCc3ccccc3)ncn2)c1,inactive,
O=S(=O)(c1ccccc1)N1CCC2(CCCN(C(c3ccccc3)c3ccccc3)C2)CC1,501 nM (active),
CCNc1nc(Sc2ccc(C)cc2)cc(C(F)(F)F)n1,inactive,

# — PubChem BioAssay AID1851 (National Center for Advancing Translational Sciences (NCATS), 2009)
